Only some compounds are listed: those with a hit (about 12% of all), similar ones and a draw of the others.
MARV entry inh = blocks Marburg virus binding to or entry into cells; Marburg virus pseudotyped entry inhibition, cell reporter; Potency, µM (titrated, usually from 37.8 µM), for the others: top-dose activity change, negative = inhibition, hits mostly inhibitors; 300,000 tested, 1.8% active; calls by dose curve; tested in HEK293 cells; note: potency is the fitted concentration of half-maximal effect; % is set by controls: 0 for no effect and ±100 for the full control effect
Lassa entry inh = inhibitors of Lassa virus binding or cell entry. Lassa virus pseudotype entry inhibition, cell reporter. Potency, µM (titrated, usually from 37.9 µM), for inactives: at the highest dose activity change, negative = inhibition, hits mostly inhibitors. 300,000 tested, 1.2% active; calls by dose curve; tested in HEK293 cells; note: potency is the fitted concentration of half-maximal effect; % is set by controls: 0 for no effect and ±100 for the full control effect; nearly all actives have a fitted effect of over 50% in size
Shiga inhibitor = inhibitors of Shiga toxin in Vero cells. AID 2315. 290,000 tested, 9.2% active. inhibition, % at 38.7 µM. Vero cells, Shiga toxin protein synthesis inhibition reporter; in the data active = inhibition mostly above about 28%, no sharp cut-off; inactive = mostly below about 43%; note: 0% is about no effect
Cycloheximide cs = counter-screen hit for Shiga toxin inhibitors, cycloheximide | max response, % | AID 2314 | cell reporter, cycloheximide protein synthesis inhibition counterscreen | 300,000 tested, 12% active; in the data active = max response mostly above about 13%, no sharp cut-off; inactive = mostly below about 14%; note: read at 38.3 µM for the half of the compounds with a filed dose; 0% is about no effect
The depositor's hits bear a star; u = inconclusive; x = no result shown; + = active, no number; [ ] = another dose, or the depositor's remark.

SMILES	MARV entry inh	Lassa entry inh	Shiga inhibitor	Cycloheximide cs
CCc1ccccc1N(C(=O)c1snc(C(N)=O)c1N)C(C(=O)NCC1CCCO1)c1c[nH]c2ccccc12 (centres undefined)	u	u	-5	-2
CCCCCCCCCCSc1n[nH]c(N)n1	u	-20%	46	6
O=C1NC(=O)[C@@H]2C3c4ccccc4C=CN3[C@H](C(=O)c3cccs3)[C@H]12 (some centres undefined)	x	x	69	31*
c1ccn(-c2ccc(-c3ccn[nH]3)cc2)c1	u	11%	91*	37*
Cc1cnc(C(=O)NC2CCSc3ccccc32)cn1 (centres undefined)	x	x	7	6
O=C(NC(=S)NC(CO)Cc1ccccc1)c1ccc(F)cc1 (centres undefined)	11%[46.1 µM]	8%[46.1 µM]	51*	19*
Fc1ccc(Nc2ccc(-c3ccc(F)cc3)nn2)cc1	x	x	63*	50*
NS(=O)(=O)c1cccc(NS(=O)(=O)c2cccc(C(F)(F)F)c2)c1	14%[46.1 µM]	20%	-11	0
COc1cc(C)ccc1OCCOCCOc1ccccc1[N+](=O)[O-]	5%	-11%	11	22*
CCOC(=O)c1c(C)c(C(=O)Nc2ccc3c(c2)OCO3)c(C)n1C	9%	27%[14.3 µM]	41*	14
CCN(CC)c1ccc(/C=N/NC(=O)c2cccc(S(=O)(=O)Nc3ccccc3OC)c2)c(O)c1	5.6µM*	0.32µM*	-2	-3
CCc1ccc(-c2ccc(SCC(=O)Nc3nnc(C)s3)nn2)cc1	u	u	80*	21
O=C(Nc1ccc(N2CCN(c3ncccc3C(F)(F)F)CC2)nc1)c1cccs1	13µM*	11µM*	41	9
Cc1c(C(=O)Nc2ccc(Cl)cc2)c2ccccn2c1C(=O)c1ccc(F)cc1	u	0%	-8	-5
C/C(CCN1CCCc2nc(C)c(C)cc21)=N\O[C@H](C)CN1CCCc2nc(C)c(C)cc21	-41%[14.2 µM]	x	x	x
C=CCSc1nc(=O)n2ccccc2n1	18%[46.1 µM]	16%	4	11
Cc1c(NC(=O)c2cc(-n3cnnc3)ccc2Cl)cccc1-c1nc2ccccc2o1	-26%	-19%	26	18*
Cc1ccc(NC(=O)c2oc3c(c2C)-c2[nH]ncc2CC3)c(Cl)c1	-18%[46.1 µM]	0%[46.1 µM]	x	x
Cc1ccc(CNC(=O)CCc2c(C)nn(-c3ccc(N4CCOCC4)nn3)c2C)cc1	x	10%[46.1 µM]	-5	-1
O=C(O)c1ccc(N2N=C(c3ccccc3)CC2c2ccccc2)cc1 (centres undefined)	x	x	57*	14*
Cc1ccc(N2CCN(C3=NC(=O)C(Cc4ccccc4)S3)CC2)cc1 (centres undefined)	28%	-6%	-9	-1
CCn1cc(S(=O)(=O)NC2CCCCC2)cn1	-24%[46.1 µM]	u	-18	-2
Fc1ccc(NC(=S)N2N=CCC2c2ccccc2)cc1 (centres undefined)	u	u	61*	80*
Cc1ccc(-c2ccccc2)n1-c1ccc(C(=O)O)cc1	14%	27%	24	15*
O=C(Cc1cccs1)Nc1cccnc1	-5%	-5%	48	-2
SMILES	MARV entry inh	Lassa entry inh	Shiga inhibitor	Cycloheximide cs
Cc1nc(Cl)sc1C(=O)Nc1ccccc1Cl	x	x	-8	12
OCC1CCCCN1CC(O)COC(c1ccc(F)cc1)c1ccc(F)cc1 (centres undefined)	x	x	1	8
O=C(Nc1nccs1)c1ccccc1N=Cc1ccccc1	15%	9%	48*	25*
COc1cc(NC(=O)/C=C/c2ccccc2[N+](=O)[O-])cc(OC)c1	15%	14%	19	15*
O=C(NCCc1ccccc1)c1cc2ccccc2oc1=O	x	x	-8	-4
Cc1ccc(OCCCCN2CCc3ccccc3C2)cc1	u	6%[46.1 µM]	1	-3
CCOC(=O)[C@@]1([C@@H](NC(=O)OC)c2ccco2)CCCC1=O	-9%[14.2 µM]	x	x	x
COc1cccc(/C=C/C(=O)OCC(=O)NCCC2=CCCCC2)c1	u	u	24	6
Cc1ccc(NC(=O)c2ccccc2NC(=O)CCC(=O)O)cc1	u	u	19*	45*
Cn1ncc(Cl)c1C(=O)NCc1ccc2c(c1)OCO2	x	x	35	-1
COC(=O)N[C@@H](C=Cc1ccccc1)[C@@H](C)[N+](=O)[O-]	2%[14.2 µM]	x	x	x
C/C(Cn1cnc([N+](=O)[O-])n1)=N\NC(=O)c1ccc(Br)cc1	-1%	13%	44*	18*
O=C(CN1C(=O)c2ccccc2C1=O)NCc1ccncc1	-1%	-7%	-13	-3
CC(C)NC(=S)NC(=O)c1ccc(Cl)cc1Cl	u	10%	2	10
O=C(CSc1nnc2ccccn12)N1CCc2ccccc21	-6%[46.1 µM]	-17%	62*	20*
O=C(CSc1nnc(Nc2ccccc2)s1)Nc1cccc(S(=O)(=O)N2CCCCC2)c1	u	u	58*	49*
Clc1ccccc1CSc1cc2c(nn1)-c1ccccc1CC2	u	4%	165*	42*
CC(=O)Nc1cccc(/C(C)=N/NC(=O)c2ccc3c(c2)OCO3)c1	u	-28%	42	26*
c1ccc(CCn2cnc3ccccc32)cc1	2%[46.1 µM]	4%[46.1 µM]	25	29*
c1ccc(C2=Nc3ccccc3NC(c3ccccc3)C2)cc1 (centres undefined)	10%	29%	126*	36*
C(=N\N1CCN(Cc2ccccc2)CC1)/c1cccnc1	u	2%	28	10
CC(=O)N(Cc1cccnc1)c1nc2c(F)cc(F)cc2s1	x	-16%[46.1 µM]	x	x
Cc1ccc(C)c(OCc2nc(-c3cccnc3)no2)c1	9%	-6%	30	10
Cn1ccnc1C1CCCCN1C(=O)c1cc(COc2ccc(F)cc2Cl)on1 (centres undefined)	u	-29%[46.1 µM]	-12	-2
Cc1cc(Cl)n2nc(C)c(-c3ccc(Cl)cc3)c2n1	u	16µM*	-13	11
SMILES	MARV entry inh	Lassa entry inh	Shiga inhibitor	Cycloheximide cs
CCc1ccc(NCc2cc3ccc(OC)cc3n(CC(=O)Nc3c(C)cc(C)cc3C)c2=O)cc1	x	6%[46.1 µM]	x	x
COc1ccccc1NC(=O)Nc1sccc1-c1nc2ccccc2s1	x	x	34	2
CC(C)(O)[C@H]1Cc2cc3ccc(=O)oc3cc2O1	x	x	82*	39*
O=C(CNC(=O)c1cccc(F)c1)OCC(=O)N1CCCCC1	x	x	51*	35*
c1ccc(N2CC3CCc4ccccc4C3=N2)cc1 (centres undefined)	u	u	64*	39*
O=C(CN1CCN(S(=O)(=O)c2ccc(F)cc2)CC1)Nc1ccc(F)cc1F	x	x	37*	60*
Cc1cc(S(=O)(=O)Cc2noc(-c3c(C)noc3C)n2)c(C)cc1Cl	u	u	19	-2
Cc1ccc(C)c(NC(=S)NNC(=O)c2csc(C)c2C)c1	u	17%	22*	18*
CCOc1ccc(NC(=S)N2CCC(C(=O)c3ccc(F)cc3)CC2)cc1	-15%[46.1 µM]	u	x	x
Cc1ccc(S(=O)(=O)N(C)C)cc1NC(=O)C1CCCCC1	5%[46.1 µM]	15%[46.1 µM]	15	-1
O=C(CCC1CCCCC1)NCc1ccc(F)cc1	-17%	20%	+	23*
Cc1cc2nc(-c3ccc(SCC(=O)Nc4ccc5c(c4)OCCO5)nc3)[nH]c2cc1C	u	-16%	157*	48*

High-throughput results from PubChem.
